Reference: PubChem BioAssay (Tox21)
Where “and” joins values, the source holds several entries; their conditions need not be identical. Identical values can stand only once. Results filed as inconclusive are left out. Calls of active or inactive are those of the source. Unless noted, calls follow the shape of the dose curve; as a rule, active = well fitted curve in the direction sought with a large enough effect in the repeat runs; inconclusive = weak or mixed curves; inactive = no such curve, though single readings can be large; an effect the other way counts as inactive or inconclusive.

Assays:
[1] = qHTS assay to identify small molecule agonists of H2AX (AID 1224845; active = well fitted activation curve with a large enough effect in the signal ratio in the repeat runs, not every such curve was filed as active; the % refers to the signal ratio)
Outline: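 Phospho-H2AX Ser139 measured by HTRF (ex 320 nm; em 665 and 620 nm) after 24 hr antibody incubation. Compounds, 15 concentrations, 0.76% DMSO, were applied to CHO-K1 cells for 3hr at 37C before lysis.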

[2] = qHTS assay to identify small molecule agonists of the hypoxia (HIF-1) signaling pathway (AID 1224846; active = well fitted activation curve with a large enough effect in the signal ratio in the repeat runs, not every such curve was filed as active; the % refers to the signal ratio)
Outline: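 Reporter induction in HRE-bla ME-180 cells is taken as agonism: cells sit 5 hrs after plating, receive compounds or DMSO only, incubate 17 hrs at 37C under 5% CO2, and are loaded with CCF4-AM for beta-lactamase FRET measurement.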

[3] = qHTS assay to identify small molecule antagonists of the estrogen related receptor (ERR) signaling pathway from Tox21 library (AID 1224848); also: nearly all actives have a fitted effect of over 50% in size; also: potency is read from the fitted curve at half-maximal effect
Outline: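 Luciferase luminescence (ONE-Glo, 30 min room temperature) was the read-out. Cells of the NTP-supplied ERR line, 2,000 per well, were given 6 h at 37 C before compound addition in DMSO and 18 h exposure at 37 C.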

[4] = qHTS assay to identify small molecule agonists of the estrogen related receptor (ERR) signaling pathway from Tox21 library (AID 1224849; calls by dose curve; also: nearly all actives have a fitted effect of over 15% in size); settings: ERR reporter cell line, ONE-Glo luciferase, 18 h
Outline: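 Tox21 compounds tested for ERR agonism in an NTP reporter cell line: 18 h treatment at 37 C, then ONE-Glo luminescence.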

[5] = qHTS RealTime-Glo MT Cell Viability Assay in HepG2 cells - 24 hour (AID 1224867); also: nearly all actives have a fitted effect of over 50% in size
Outline: (§1)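 Cell number in HepG2 cultures estimated from NanoLuc luminescence generated by metabolic reduction of a prosubstrate by living cells. The homogeneous, nonlytic format allowed repeated reads at 0, 8, 16, 24, 32 and 40 h of compound exposure.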

[6] = qHTS RealTime-Glo MT Cell Viability Assay in HEK293 cells - 32 hour (AID 1224868); also: nearly all actives have a fitted effect of over 50% in size; also: potency is read from the fitted curve at half-maximal effect
Outline: (§2)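 Homogeneous bioluminescent viability format in HEK293 cells (600 cells/well). Following 5 h at 37 C/5% CO2, 23 nL compound was pintooled; the signal was measured repeatedly during 40 h incubation.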

[7] = qHTS RealTime-Glo MT Cell Viability Assay in HepG2 cells - 40 hour (AID 1224870); also: nearly all actives have a fitted effect of over 50% in size
Outline: (§3)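 Real-time viability: cells seeded at 600 per well together with NanoLuc and cell-permeant prosubstrate, compounds added after 5 h incubation. Luminescence tracked at 0, 8, 16, 24, 32 and 40 h of exposure.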

[8] = qHTS RealTime-Glo MT Cell Viability Assay in HEK293 cells - 16 hour (AID 1224872); also: nearly all actives have a fitted effect of over 50% in size; also: potency is read from the fitted curve at half-maximal effect
Outline: as §2

[9] = qHTS RealTime-Glo MT Cell Viability Assay in HepG2 cells - 8 hour (AID 1224873); also: nearly all actives have a fitted effect of over 55% in size
Outline: as §3

[10] = qHTS RealTime-Glo MT Cell Viability Assay in HEK293 cells - 40 hour (AID 1224874); settings: RealTime-Glo luminescence; max response: stronger effect = lower value; also: nearly all actives have a fitted effect of over 50% in size; also: potency is read from the fitted curve at half-maximal effect
Outline: (§4)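 HEK293 + NanoLuc + prosubstrate, 600 cells/well; 5 h, 37 C/5% CO2; compound 23 nL in DMSO by pintool; 37 C; luminescence read at 0, 8, 16, 24, 32 and 40 h time points.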

[11] = A CellTox Green Cytotoxicity Assay to monitor cytotoxicity in HEK293 cells - 24 hour (AID 1224875); also: nearly all actives have a fitted effect of over 45% in size
Outline: (§5)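 Tox21 screen in HEK293: membrane-impermeant cyanine dye fluoresces on binding dead-cell DNA; compound pinned 5 h post-seeding, plates held at 37 C, signal read repeatedly through 40 h.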

[12] = A CellTox Green Cytotoxicity Assay to monitor cytotoxicity in HepG2 cells - 16 hour (AID 1224876); also: nearly all actives have a fitted effect of over 45% in size
Outline: (§6)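 Measurements at 0, 8, 16, 24, 32 and 40 h of treatment captured CellTox Green fluorescence in HepG2 cells that had been co-plated with reagent and preincubated 5 h at 37 C/5% CO2.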

[13] = qHTS RealTime-Glo MT Cell Viability Assay in HepG2 cells - 32 hour (AID 1224877); also: nearly all actives have a fitted effect of over 55% in size
Outline: as §1

[14] = A CellTox Green Cytotoxicity Assay to monitor cytotoxicity in HepG2 cells - 24 hour (AID 1224878); also: nearly all actives have a fitted effect of over 45% in size
Outline: as §6

[15] = A CellTox Green Cytotoxicity Assay to monitor cytotoxicity in HepG2 cells - 40 hour (AID 1224879); also: nearly all actives have a fitted effect of over 40% in size; also: potency is read from the fitted curve at half-maximal effect
Outline: as §6

[16] = qHTS RealTime-Glo MT Cell Viability Assay in HEK293 cells - 0 hour (AID 1224880); also: top concentration of the series differs between compounds; nearly all actives have a fitted effect of over 45% in size
Outline: as §4

[17] = A CellTox Green Cytotoxicity Assay to monitor cytotoxicity in HEK293 cells - 32 hour (AID 1224881); also: nearly all actives have a fitted effect of over 40% in size
Outline: as §5

[18] = qHTS assay to identify small molecule agonists of H2AX - cell viability counter screen (AID 1224847; calls by dose curve;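 also: wild-type CHO-K1 cells; top concentration of the series differs between compounds; nearly all actives have a fitted effect of over 30% in size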)
Outline: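 Counter-screen for viability: CellTiter-Glo ATP luminescence read after 3 h compound treatment (15-point titration, 0.76% DMSO final) of CHO-K1 cells at 37C, with 30 min room-temperature reagent incubation.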

[19] = A CellTox Green Cytotoxicity Assay to monitor cytotoxicity in HEK293 cells - 0 hour (AID 1224869); also: nearly all actives have a fitted effect of over 50% in size
Outline: as §5

[20] = A CellTox Green Cytotoxicity Assay to monitor cytotoxicity in HEK293 cells - 40 hour (AID 1224871); also: nearly all actives have a fitted effect of over 45% in size
Outline: as §5
% is scaled to controls: 0 for no effect and ±100 for the full control effect.

C[C@]12CC[C@H]3[C@@H](CCC4=CC(=O)CC[C@@H]43)[C@@H]1CC[C@@H]2OC(=O)CCc1ccccc1
inactive: Potency [1] | outcome [2] | Potency [3] | activity change, positive = activation ([4]; at 42.5 µM (top of the series)) 10.2% | Potency [5] | Potency [6] | Potency [7] | Potency [8] | Potency [9] | max response [10] 0.945% | Potency [11] | Potency [12] | Potency [13] | Potency [14] | Potency [15] | outcome [16] | Potency [17]

COP(=O)(OC)OC(Br)C(Cl)(Cl)Br (stereo not drawn)
inactive: Potency [1] | outcome [2] | Potency [18] | Potency [5] | Potency [7] | Potency [9] | Potency [11] | Potency [12] | Potency [13] | Potency [14] | Potency [15] | outcome [16] | Potency [17]

Cc1cnc(C2=NC(C)(C(C)C)C(=O)N2)c(C(=O)O)c1 (stereo not drawn)
inactive: Potency [1] | outcome [2] | Potency [18] | Potency [5] | Potency [19] | Potency [7] | Potency [20] | Potency [8] | max response [10] 12.6% | Potency [11] | Potency [12] | Potency [14] | Potency [15] | outcome [16] | Potency [17]

CCCN(CCOc1c(Cl)cc(Cl)cc1Cl)C(=O)n1ccnc1
inactive: Potency [1] | outcome [2] | activity change, positive = activation ([4]; at 92.4 µM (top of the series)) -62.9% and -57.3% | Potency [5] | Potency [19] | Potency [7] | Potency [20] | Potency [9] | Potency [11] | Potency [12] | Potency [13] | Potency [14] | outcome [16] | Potency [17]
active: Potency [3] 15.7 µM and 24.3 µM | Potency [6] 19.9 µM and 27.5 µM | Potency [8] 22.3 µM and 27.5 µM | Potency [10] 19.9 µM and 27.5 µM | Potency [15] 43.6 µM

O=C1NC(=O)C(=O)C(=O)N1
inactive: Potency [1] | outcome [2] | Potency [18] | Potency [5] | Potency [7] | Potency [20] | Potency [8] | Potency [9] | max response [10] 6.33% | Potency [11] | Potency [12] | Potency [13] | Potency [14] | Potency [15] | outcome [16] | Potency [17]

CCc1ccccc1N
inactive: Potency [1] | outcome [2] | Potency [18] | Potency [5] | Potency [19] | Potency [7] | Potency [20] | Potency [8] | Potency [9] | max response [10] 1.07% | Potency [11] | Potency [12] | Potency [13] | Potency [14] | Potency [15] | outcome [16] | Potency [17]

Cc1ccc(N)c(C)c1
inactive: Potency [1] | outcome [2] | Potency [18] | Potency [5] | Potency [19] | Potency [7] | Potency [20] | Potency [8] | Potency [9] | Potency [11] | Potency [12] | Potency [13] | Potency [14] | Potency [15] | outcome [16] | Potency [17]

Nc1cccc2ccccc12
inactive: Potency [1] | outcome [2] | Potency [18] | Potency [5] | Potency [19] | Potency [7] | Potency [20] | Potency [8] | Potency [9] | max response [10] -9.7% and -1.99% | Potency [11] | Potency [12] | Potency [14] | Potency [15] | outcome [16] | Potency [17]

CN(C1CCCCC1)C1CCCCC1
inactive: Potency [1] | outcome [2] | Potency [18] | Potency [5] | Potency [7] | Potency [20] | Potency [8] | Potency [9] | max response [10] -2.03% | Potency [11] | Potency [12] | Potency [13] | Potency [14] | Potency [15] | outcome [16] | Potency [17]

O=C(O)C(F)(F)C(F)(F)C(F)(F)C(F)(F)C(F)(F)F
inactive: Potency [1] | outcome [2] | Potency [18] | Potency [5] | Potency [19] | Potency [7] | Potency [20] | Potency [8] | Potency [9] | max response [10] -1.16% | Potency [11] | Potency [12] | Potency [13] | Potency [14] | Potency [15] | outcome [16] | Potency [17]

CCCN(CCC)C(=O)Cc1c(-c2ccc(Cl)cc2)nc2ccc(Cl)cn12
inactive: Potency [1] | outcome [2] | Potency [18] | Potency [5] | Potency [7] | Potency [20] | Potency [9] | Potency [11] | Potency [12] | Potency [14] | outcome [16] | Potency [17]
active: Potency [6] 5.35 µM | Potency [8] 5.35 µM

CC(C)(C)c1ccc(CCOc2ncnc3ccccc23)cc1
inactive: Potency [1] | outcome [2] | Potency [18] | Potency [5] | Potency [19] | Potency [7] | Potency [20] | Potency [8] | Potency [9] | max response [10] 3.46% | Potency [11] | Potency [12] | Potency [13] | outcome [16] | Potency [17]

C=CCc1ccc(OC(=O)Cc2ccccc2)c(OC)c1
inactive: Potency [1] | outcome [2] | Potency [18] | Potency [5] | Potency [19] | Potency [7] | Potency [20] | Potency [9] | Potency [11] | Potency [12] | Potency [13] | Potency [14] | outcome [16] | Potency [17]

CCOC(=O)NC(O)C(Cl)(Cl)Cl (stereo not drawn)
inactive: Potency [1] | outcome [2] | Potency [18] | Potency [5] | Potency [19] | Potency [7] | Potency [20] | Potency [8] | Potency [11] | Potency [12] | Potency [13] | Potency [14] | Potency [15] | outcome [16] | Potency [17]

O=C(O)C(F)(F)C(F)(F)C(F)(F)C(F)(F)C(F)(F)C(F)(F)C(F)(F)C(F)(F)F
inactive: Potency [1] | outcome [2] | Potency [18] | Potency [6] | Potency [7] | Potency [20] | Potency [8] | Potency [11] | Potency [12] | Potency [14] | Potency [15] | outcome [16] | Potency [17]
